Experimental data reported in PubChem BioAssay (NCI).
About 79,000 compounds went through this panel and 15% of them were active in at least one assay; those are over-represented in the sample as a whole. Rule as the data show it: active = growth inhibition above about 70%; inactive = the rest.

Key:
[1] = NCI Yeast Anticancer Drug Screen. Data for the rad50 strain (AID 155);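 also: 0% = growth of vehicle-only cultures of the same strain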; settings: S. cerevisiae rad50 strain growth inhibition; at 50.0 µM; hits give high values
In short: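 Cells are treated with compound, grown, and their growth is then scored against vehicle-only cultures of the same repair-deficient yeast strain.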

[2] = NCI Yeast Anticancer Drug Screen. Data for the mec2-1 strain (AID 157); settings: S. cerevisiae mec2-1 strain, at 50.0 µM, hits give high values
In short: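 Vehicle-treated cultures served as reference for growth inhibition of compound-exposed mec2-1 yeast.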

[3] = NCI Yeast Anticancer Drug Screen. Data for the sgs1 mgt1 strain (AID 161);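 also: 0% = growth of cultures given vehicle only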; settings: S. cerevisiae sgs1 mgt1 strain, at 50.0 µM, hits give high values
In short: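 Read-out: growth inhibition vs vehicle controls. Cells: mutant yeast strain deficient in DNA damage repair.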

[4] = NCI Yeast Anticancer Drug Screen. Data for the cln2 rad14 strain (AID 165);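 also: 0% = growth equal to vehicle treated cultures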; settings: S. cerevisiae cln2 rad14 strain, at 50.0 µM, hits give high values
In short: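 Each compound was tested on cln2 rad14 yeast. Inhibition of growth was calculated against vehicle-exposed controls.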

[5] = NCI Yeast Anticancer Drug Screen. Data for the bub3 strain (AID 167); settings: S. cerevisiae bub3 mutant strain, at 50.0 µM, hits give high values
In short: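 Part of a panel of yeast mutants defective in DNA damage repair or cell cycle regulation. Each strain is grown with compound, and inhibition is calculated relative to solvent-treated cultures.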

[6] = NCI Yeast Anticancer Drug Screen. Data for the mlh1 rad18 strain (AID 175); settings: S. cerevisiae mlh1 rad18 strain growth inhibition; at 50.0 µM; hits give high values
In short: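 Vehicle-treated cultures served as the reference for growth inhibition in a yeast strain carrying DNA damage repair alterations exposed to each compound.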

Measured: growth inhibition

CC1(C)C(O)c2ccccc2OC1N1CCN(C2Oc3ccccc3C(O)C2(C)C)CC1 (stereo unspecified)
inactive: [1] -18.4% | [2] -1.35% | [3] 23.8% | [4] -4.65% | [5] -10.8% | [6] -8.6%

CC(=Nc1ccc(C)cc1N)c1c(O)cc(C)oc1=O
inactive: [1] -8.75% | [2] -7.5% | [3] -11.4% | [4] -32.6% | [5] 1.3% | [6] -5.85%

CC(O)COC(C)c1ccccc1 (stereo unspecified)
inactive: [1] 9.05% | [2] 0.3% | [3] -0.7% | [4] 5.35% | [5] -6.45% | [6] 2.1%

NC(=S)N/N=C(\Cc1nc2ccc(Cl)cc2[nH]c1=O)C(=O)Nc1ccc(Cl)cc1
inactive: [1] -17.9% | [2] 2.35% | [3] -23.9% | [4] -10.2% | [5] -15.4% | [6] -9.05%

CC(C)(C)NC(=O)NCCCl
inactive: [1] 1% | [2] -11.4% | [3] -2.45% | [4] -33.9% | [5] 2.95% | [6] 5.35%

CC1(c2ccco2)CCC(=O)CC1=O (stereo unspecified)
inactive: [1] 4.2% | [2] 4.25% | [3] 4.1% | [4] 11.2% | [5] -12.9% | [6] 1.1%

O=S(=O)(c1ccc(Br)cc1)S(=O)(=O)c1ccc(Br)cc1
inactive: [1] -22.6% | [2] 0.7% | [3] -23.1% | [4] -13.9% | [5] 23.2% | [6] -16.1%

CCC(Sc1cc(Cl)c(C)cc1S(=O)(=O)Nc1nc(N)nc(N(C)C)n1)C(=O)O (stereo unspecified)
inactive: [1] -16.1% | [2] -10.1% | [3] 6.3% | [4] 25.2% | [5] -12.3% | [6] 2%

COc1ccc(OC)c(C(c2cc(OC)ccc2OC)C(Cl)(Cl)Cl)c1
inactive: [1] 0.45% | [2] -13.2% | [3] -5.3% | [4] -6.45% | [5] -6% | [6] 14.6%

S=C1Nc2ccccc2C2CC=NN12 (stereo unspecified)
inactive: [1] -1.75% | [2] -4.15% | [3] 10.6% | [4] -30% | [5] -44.6% | [6] 29.4%

CC(=O)Nc1cc2c(cc1Br)-c1ccccc1C2=O
inactive: [1] -15% | [2] -3.5% | [3] 15.4% | [4] -31.7% | [5] 9.45% | [6] -2.15%

COC(CCC#N)c1ccc(Cl)cc1 (stereo unspecified)
inactive: [1] -31.9% | [2] -20.6% | [3] -26.6% | [4] 1.7% | [5] -31.9% | [6] -26.6%

COCC1(c2ccccc2)NC(=O)N(C)C1=O (stereo unspecified)
inactive: [1] -3.05% | [2] -2.15% | [3] -1.35% | [4] -9.15% | [5] -7.35% | [6] -2%

O=C1CCC(C(=O)Nc2ccc(Cl)c(Cl)c2)N1 (stereo unspecified)
inactive: [1] 1.75% | [2] 10.6% | [3] 8.5% | [4] -10.7% | [5] 1.1% | [6] -8.15%

O=C1c2ccccc2C2(O)Nc3c(ccc4ccccc34)C12O (stereo unspecified)
inactive: [1] 2% | [2] -3.3% | [3] 10.6% | [4] -3.8% | [5] -16.9% | [6] 15.4%

COC(=O)C(CC(=O)[C@H]1CC[C@H]2[C@@H]3CC=C4C[C@@H](OC(C)=O)CC[C@]4(C)[C@H]3CC[C@]12C)OC (stereo partly specified)
inactive: [1] 11.8% | [2] 8.6% | [3] 15.2% | [4] 2.45% | [5] -22.4% | [6] 9%

C=CCCCCCCCCC1OCC(CC)C(CCC)O1 (stereo unspecified)
inactive: [1] 5.65% | [2] 10.1% | [3] -2.8% | [4] 47.5% | [5] 26.5% | [6] 39.3%

CCOCNC(=O)Nc1ccccc1
inactive: [1] -5.4% | [2] -15.6% | [3] 7% | [4] -37.5% | [5] 0.35% | [6] 3.9%

CCC/C=C(/CC)COC(C)=O
inactive: [1] 3.15% | [2] -19.1% | [3] -6.6% | [4] -7.25% | [5] -5.35% | [6] -3.85%

CC1CC(C)SC(C)S1 (stereo unspecified)
inactive: [1] -30.6% | [2] -7.95% | [3] -10.1% | [4] -87.4% | [5] -2.7% | [6] -14.8%

CC(Oc1ccccc1-c1ccccc1)C(=O)N(C)C (stereo unspecified)
inactive: [1] -15.2% | [2] -0.2% | [3] 1.45% | [4] 0.75% | [5] -20.6% | [6] -45.6%
